Hits are enriched below; roughly 12% of the tested compounds scored in any of these assays.
NS1 function inh: influenza NS1 inhibition; Potency, µM (top dose mostly 46.1 µM); 270,000 compounds, 0.4% hits; further: actives are rising curves; nearly all actives have a fitted effect of over 50% in size
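Compounds were scored for reversing the slow growth caused by influenza A NS1 in S. cerevisiae, measured by optical density at 600 nm. Assay medium contained 2% galactose at pH 6.0; NS1-free yeast of the same strain were the positive control.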
SARS PLP yeast: blocks SARS-CoV papain-like protease in a yeast assay. S. cerevisiae expressing SARS-CoV PLpro, growth rescue. 330,000 compounds, 0.19% hits. AID 485353. Potency, µM (highest dose often 32.9 µM), usual class: activators; further: nearly all actives have a fitted effect of over 55% in size
Cycloheximide cs: counter-screen hit for Shiga toxin inhibitors, cycloheximide. 300,000 compounds, 12% hits. AID 2314. cell reporter, cycloheximide protein synthesis inhibition counterscreen. max response, %; in the data active means max response mostly above about 13%, no sharp cut-off; inactive means mostly below about 14%; further: read at 38.3 µM for the half of the compounds with a filed dose
Shiga toxin inh: blocks Shiga toxin action in Vero cells | inhibition, % at 38.7 µM | AID 2315 | 290,000 compounds, 9.2% hits | Vero cells, Shiga toxin protein synthesis inhibition reporter; in the data active means inhibition mostly above about 28%, no sharp cut-off; inactive means mostly below about 43%
A number is an active result; n = inactive; u = inconclusive; x = no result given. Unless noted, the call rests on the fitted dose curve.

SMILES | NS1 function inh | SARS PLP yeast | Cycloheximide cs | Shiga toxin inh
Clc1cc(NCc2cccs2)ccc1N1CCOCC1 | n | n | 46.4 | 57.0
O=S(=O)(Cc1cccc(F)c1)c1c[nH]c2ccccc12 | n | n | n | n
COc1ccc2cc3cc(C(=O)NCCN4CCc5ccccc5C4)oc3nc2c1 | n | n | n | 36.5
c1cc2c(cc1C(N1CCNCC1)N1CCNCC1)OCO2 | n | x | x | x
CCc1ccc(NS(=O)(=O)c2ccc3[nH]cc(C(=O)N4CCCCC4)c(=O)c3c2)cc1 | n | n | n | n
Cc1ncoc1C(=O)N1CCc2c([nH]c3ccccc23)C1C1CCCCC1 (stereo unspecified) | n | n | 52 | 72
C=C[C@@H]1CN2CC[C@@H]1C[C@@H]2[C@H](O)c1ccnc2ccc(OC)cc12 | n | x | x | x
Cc1ccc(NC(=O)c2cc(-c3ccccc3)nn2-c2ccccc2)cc1 | n | n | n | n
CC(OC(=O)CN(C)S(=O)(=O)c1ccc(Cl)cc1)C(=O)Nc1cccc(Cl)c1 (stereo unspecified) | n | n | n | n
CCCN(CC(=O)Nc1ccccc1C)C(=O)c1ccc(NC2CC2)c([N+](=O)[O-])c1 | x | n | x | x
COc1ccccc1NC(=O)c1cc2cc(Br)ccc2cc1O | n | n | 24 | 85
C#CC(CO)N(CCN(Cc1ccccc1)C(C#C)CO)Cc1ccccc1 (stereo unspecified) | n | n | n | n
CC(=O)[C@@H](C)CCO[C@@]1(C)OCC[C@@H]1C | n | x | x | x
COc1cccc(-c2ccc(NC(=O)C3CCCN(Cc4nccn4C)C3)cc2)c1 (stereo unspecified) | n | n | 22 | 35
CCOC(=O)CSc1nc2c(sc3ccc([N+](=O)[O-])cc32)c(=O)n1Cc1ccco1 | n | n | 32 | 43
CC(=O)c1cccc(NC(=O)c2ccc(C(=O)Nc3cccc(C(C)=O)c3)nc2)c1 | n | n | n | n
COc1ccccc1C(=O)NCc1ccccc1 | n | n | n | n
CCN(CC)CCn1c2c(c(SCC(=O)Nc3cc(C)cc(C)c3)nc1=O)CCC2 | x | n | x | x
CC(=O)c1ccc(NC(=O)Nc2cccnc2)cc1 | n | n | 27.9 | n
CC(C)CC(=O)N1CCN(S(=O)(=O)c2ccc(C3CCCCC3)cc2)CC1 | x | n | x | x
Cc1nnc(SCC(=O)c2ccc(C(C)C)cc2)s1 | n | n | 31 | 74
Cc1cc(C)c(S(=O)(=O)/N=C2/C=C(Sc3ncn[nH]3)C(=O)c3ccccc32)cc1C | x | n | 32.6 | 48.3
COc1cccc(C(=O)Nc2cccc(C(C)=O)c2)c1 | n | n | 87 | 18
CC1CCN(C(=O)COC(=O)c2ccccc2NC(=O)c2ccco2)CC1 | n | n | 44.0 | 100.8
COc1ccccc1N1CCN(C(=O)C2CCCN(S(=O)(=O)c3ccc4c(c3)oc(=O)n4C)C2)CC1 (stereo unspecified) | n | n | n | n
SMILES | NS1 function inh | SARS PLP yeast | Cycloheximide cs | Shiga toxin inh
CCn1cc(CNCc2cn(C)nc2-c2ccc(C3CCCCC3)cc2)cn1 | n | n | n | n
CCCCOc1ccc(-c2ncc(C(=O)O)c(C)n2)cc1 | n | n | 28 | 99
Cc1nc(-c2ccccc2)sc1C(=O)Nc1ccccc1F | n | n | 46.3 | n
O=C(/C=C/c1ccccc1[N+](=O)[O-])Nc1ccc(S(=O)(=O)Nc2ncccn2)cc1 | n | n | n | n
CCc1ccc2nc(N(CCN(C)C)C(=O)c3ccc4ncsc4c3)sc2c1 | n | n | 68 | 117
CN1CCC(=O)N(CCSc2ccccc2)CC1 | n | n | 43 | 49
O=C(CNC1CCCCCC1)Nc1ccc(N2CCCC2)cc1 | n | n | n | n
COC(=O)N1C(=O)[C@@](Cc2ccccc2)(c2ccccc2)N1C(=O)OC | n | n | 12 | n
Cc1nc(/C(N)=N/OC(=O)Cc2ccccc2)no1 | x | n | n | n
O=C(COc1cc2oc(=O)c3c(c2cc1Cl)CCC3)NCC(O)c1ccccc1 (stereo unspecified) | n | n | n | n
CC(C)c1ccc(NC(=O)c2snc3ccc(Cl)cc23)cc1 | n | n | 39 | 74
COc1ccc(/C=N/c2oc(-c3ccccc3)cc2C#N)cc1OC | n | n | 23 | 62
CC(=O)c1c(C)[nH]c(C(=O)NCCc2ccccc2)c1C | n | n | 36.4 | 104.2
O=C(CSc1ncc(-c2ccccc2)[nH]1)Nc1ccccc1F | x | n | 40 | 72
CCc1nccn1-c1cc(C(C)(C)C)nc2c(-c3ccc(Cl)cc3)cnn12 | n | u | n | n
CCOc1ccc(NC(=O)c2ccc3snnc3c2)cc1 | n | n | n | 43
O=C(CSc1nc2ccccc2c(=O)n1-c1ccccc1Cl)NC1CCS(=O)(=O)C1 (stereo unspecified) | x | n | x | x
O=C(N/N=C/c1ccccn1)c1cccc(NC(=O)c2ccccc2Cl)c1 | n | n | 11 | 34
Cc1ccc(/C=N/N2CCN(Cc3ccc(Cl)cc3)CC2)o1 | n | n | n | n
O=C(N/N=C/c1cccc2ccccc12)c1cccnc1 | n | n | 29 | 39
CCCCn1c(N)c(N(Cc2ccccc2)C(=O)COc2ccccc2F)c(=O)[nH]c1=O | x | n | x | x
Cc1cc2ncn(CCOc3ccccc3)c2cc1C | n | n | 51 | 102
CCCCN=Cc1c(C)[nH]n(-c2ccccc2)c1=S | x | n | 25.3 | n
O=C(CN1CCN(S(=O)(=O)c2ccc(Cl)cc2)CC1)NC1CC1 | n | n | n | n
CC1CCCCC1N(C)C1CCN(C(=O)CNC(=O)/C=C/c2cccc(Cl)c2)CC1 (stereo unspecified) | n | n | n | n
SMILES | NS1 function inh | SARS PLP yeast | Cycloheximide cs | Shiga toxin inh
O=C(NCCc1csc(-c2ccc(Cl)cc2)n1)c1ccco1 | n | n | n | n
COCCNC(=O)c1ccc2snnc2c1 | n | n | n | n
CC(NC(=O)/C(C#N)=C1\N=C(NC(=O)c2cccs2)c2ccccc21)c1ccccc1 (stereo unspecified) | n | u | n | n
COc1ccccc1C(=O)Nc1ccc(-c2nnn(CC(=O)N3CCN(C(=O)c4ccco4)CC3)n2)cc1 | u | n | 28 | n
O=C(Cc1ccccc1)Nc1ccc2oc(=O)ccc2c1 | n | n | 13.5 | n
COc1cc(NC(=O)C2C3C=CC(C3)C2C(=O)O)ccc1NC(=O)c1ccccc1 (stereo unspecified) | n | n | n | n
COc1ccccc1CNC(=O)c1ccc(OC(C)C)cc1 | x | n | 14.6 | 56.1
C=CCCC(=O)N1CCC(n2nccc2NC(=O)CCCc2ccccc2)CC1 | n | n | 13 | n
Cc1ccc(C(=O)N/C(=C\c2ccccc2)C(=O)NCCCn2ccnc2)cc1 | n | n | n | n
O=C(/C=C/c1cccc(Br)c1)N1CCN(c2ccccn2)CC1 | x | n | n | n
CCOC(=O)C1=C(C)NC(C)=C(C(=O)OCC)C1C(=O)OCC(=O)NCCc1ccc(S(N)(=O)=O)cc1 | x | n | x | x
COc1cc(SC)ccc1C(=O)Nc1ccc(S(=O)(=O)N2CCCC2)cc1 | n | n | n | n
CCn1c(=O)n(CC)c2cc(N3CCCC3)c(NC(=O)c3cccc(Cl)c3)cc21 | n | n | n | n
COc1ccc2[nH]c3ccccc3c2c1 | n | n | 32 | n
C/C(=N\NC(=O)c1cc(-c2ccncc2)nc2ccccc12)c1ccc(N2CCOCC2)cc1 | x | n | n | n
COCc1cc(Sc2ccc(Cl)cc2)nc(C)n1 | n | n | n | n
COc1ccccc1N1C(C)=CC(=C(C#N)c2nc3ccccc3s2)C=C1C | n | n | 21.8 | n
O=C(CNc1ccc(Br)cc1)c1ccc(O)cc1 | x | n | 38.7 | 92.8
COc1cccc(CN(C)C(=O)C(Cc2ccccc2)NC(=O)c2ccccc2)c1OC (stereo unspecified) | x | n | x | x
COc1ccc(-n2cnc3sc(-c4ccccc4)cc3c2=O)cc1 | n | n | 43.1 | n
O=C(c1ccco1)c1coc2c1cc(O)c1ccccc12 | n | n | 32 | 100
